Results taken from PubChem BioAssay AID686978 (National Center for Advancing Translational Sciences (NCATS), 2013).
The campaign covered roughly 420,000 compounds. About 64,000 (15%) were called active. Not shown: some 27% with an inconclusive outcome. Only a sample is shown. Values without a mark were called inactive. Calls follow the shape of the dose curve; as a rule, active = well fitted inhibition curve with a large enough effect; inconclusive = small, poorly fitted or top-dose-only effect; inactive = flat fitted curve, though single readings scatter.
% is scaled to controls: 0 for no effect and ±100 for the full control effect; potency is read from the fitted curve at half-maximal effect.

Assay: qHTS for Inhibitors of human tyrosyl-DNA phosphodiesterase 1 (TDP1): qHTS in cells in absence of CPT; also: nearly all actives have a fitted effect of over 55% in size
Details: DT40 Tdp1-/- hTDP1 cells, no CPT, ATP luminescence, 48 h; activity change, negative = growth inhibition: at 46.2 µM (top of the series)
Outline: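 Cells were dispensed at 400 per well, compounds added by pin tool, plates incubated ≥48 hr at 37 °C, then CellTiter-Glo added for 30 min at room temperature before luminescence reading. Line: DT40 Tdp1-/- complemented with hTDP1; camptothecin omitted.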
With `CC1CC(C)CN(C(=O)C2CC(=O)N(c3ccc(F)cc3)C2)C1` (stereo not given) the “activity change, negative = growth inhibition” value was -1.19%. For `Cc1cc2c(=O)n(CC(=O)NCC(=O)Nc3ccc(C(C)C)cc3)cnc2s1`, the “activity change, negative = growth inhibition” value was 11.4%. With `CCOC(=O)C1CCN(C(=O)/C=C/c2cc(OC)c(OC)c(OC)c2)CC1` the “activity change, negative = growth inhibition” value was -24.2%. In the case of `CC(CC(=O)C1C(C)C=CCC1(C)C)NNC(N)=O` (stereo not given), the “activity change, negative = growth inhibition” value is reported as -7.87%. In the case of `CCCCCCCCCCCCC(NC(C)=O)(C(=O)OCC)C(=O)OCC`, the Potency is reported as 20.6 µM (active). In the case of `CC(C)CNC(=O)C1(C)CCCN1C(=O)CSc1ccccc1` (stereo not given), the “activity change, negative = growth inhibition” value is reported as -14.1%. For `CCOc1ccc(CCNC(=O)Nc2ccccc2)cc1OCC`, the “activity change, negative = growth inhibition” value was -29.6%. In the case of `Cc1ccn2c(=O)nc(SCC(=O)NCc3ccc(F)cc3)nc2c1`, the “activity change, negative = growth inhibition” value is reported as -3.12%. In the case of `COc1cccc(CC(=O)Nc2nc(-c3ccc(OC)c(OC)c3)cs2)c1`, the Potency is reported as 18.4 µM (active). For `CC(=O)N1N=C(c2ccccc2)OC1c1cccnc1` (stereo not given), the “activity change, negative = growth inhibition” value was -18.3%. In the case of `CSc1ccc(C#N)cc1NC(=O)c1ccc(Cl)cc1`, the “activity change, negative = growth inhibition” value is reported as -21.7%. In the case of `CC(C)OCCCNc1nc2c(c(=O)n(Cc3ccccc3F)c(=O)n2C)n1C`, the “activity change, negative = growth inhibition” value is reported as -25.5%. For `O=C(CSc1nc2ccccc2o1)N1CCN(c2ccccc2)CC1`, the Potency was “inactive”. In the case of `CC(=O)Nc1cccc(-c2ccnc3c2CC(C)(C(=O)NCc2ccccc2)O3)c1` (stereo not given), the Potency is reported as 0.92 µM (active). For `O=C(c1csnn1)N1CCC2(CCN(Cc3nccs3)CC2)CC1`, the “activity change, negative = growth inhibition” value was -9.33%. For `CCN(CC)C(=O)C(C)N1c2cccc3cccc(c23)S1(=O)=O` (stereo not given), the Potency was 16.4 µM (active). With `Cc1ccc(CSc2nnc(-c3cnccn3)n2C)cc1` the “activity change, negative = growth inhibition” value was -21.9%. For `COc1ccc(C(=O)NCc2ccc(Cl)cc2)cc1S(=O)(=O)N1CCCC1`, the “activity change, negative = growth inhibition” value was -9.45%. In the case of `CCCCN(CC(=O)NC(C)(C)C)C(=O)C(=O)Nc1ccc2c(c1)OCCO2`, the “activity change, negative = growth inhibition” value is reported as -4.3%. With `C/C(=N\NC(=O)COc1c(C)cccc1C)c1cccs1` the “activity change, negative = growth inhibition” value was -27.7%. With `O=C(O/N=C(/c1ccccc1)c1ccncc1)c1ccccc1[N+](=O)[O-]` the “activity change, negative = growth inhibition” value was -19.9%. For `Cc1cc(NC(=O)COc2ccc([N+](=O)[O-])cc2)no1`, the “activity change, negative = growth inhibition” value was -27.2%. In the case of `CO[C@H]1[C@H](NC(=O)C(C)C)c2ccccc2C12CCN(Cc1cnc(N(C)C)s1)CC2`, the “activity change, negative = growth inhibition” value is reported as 0.79%. With `C=CCNC(=O)c1ccc2c3n(nc2c1)-c1ccc(C)cc1CO3` the Potency was 18.4 µM (active). For `Cn1cc(-c2nc3cncnc3n(-c3ccccc3)c2=O)c2ccccc21`, the “activity change, negative = growth inhibition” value was -24.1%. In the case of `CC(Oc1ccc(Cl)cc1)C(=O)Nc1ncccn1` (stereo not given), the “activity change, negative = growth inhibition” value is reported as -16.2%. For `Cc1nn(CC(=O)NCc2ccccn2)c(C)c1[N+](=O)[O-]`, the “activity change, negative = growth inhibition” value was -0.287%. In the case of `CCOc1ccc2nc(Nc3nc4ccc(NC(C)=O)cc4s3)sc2c1`, the Potency is reported as 10.3 µM (active). In the case of `Cc1cc(C)n2nc(C(=O)OC(C)C(=O)c3cc(C)c(C)cc3C)nc2n1` (stereo not given), the “activity change, negative = growth inhibition” value is reported as -7.26%. In the case of `O=C(CN1CCN(c2ccccn2)CC1)NCc1cccs1`, the “activity change, negative = growth inhibition” value is reported as -6.39%. For `CCCN(CCC)S(=O)(=O)c1cc2c(cc1Br)CCN2C(=O)CC`, the Potency was 5.8 µM (active). In the case of `O=P(O)(CP(=O)(c1ccccc1)c1ccccc1)c1ccccc1O`, the “activity change, negative = growth inhibition” value is reported as 5.16%. For `CC12C(=O)N(n3cnnc3)C(=O)C1C1C=CC2C1` (stereo not given), the “activity change, negative = growth inhibition” value was 1.03%. For `CCn1ccnc1CN(C)C(=O)c1ccc2nc(Cc3ccc(OC)cc3)oc2c1`, the “activity change, negative = growth inhibition” value was -4.12%. In the case of `CCc1ccc(OC(C)C(=O)Nc2ccc(S(=O)(=O)Nc3cc(C)on3)cc2)cc1` (stereo not given), the “activity change, negative = growth inhibition” value is reported as -3.93%. In the case of `COc1ccccc1CNC(=O)C1Cc2ccccc2C(=O)O1` (stereo not given), the “activity change, negative = growth inhibition” value is reported as 9.48%. In the case of `CC1CC(=NNC(=O)C2COc3ccccc3O2)CC(C)(C)C1` (stereo not given), the “activity change, negative = growth inhibition” value is reported as -27.9%. For `Cc1ccc(S(=O)(=O)NC[C@H]2O[C@@H](n3cnc4c(N)ncnc43)[C@H](O)[C@@H]2O)s1`, the “activity change, negative = growth inhibition” value was -16.2%. With `O=C(Nc1ccccc1Cl)O/N=C(/c1ccccc1)c1ccccn1` the “activity change, negative = growth inhibition” value was -5.77%. For `CCCn1c(SCC(=O)c2ccc3c(c2)OCCO3)nnc1C(C)C`, the Potency was 20.6 µM (active). For `Cn1cc(-c2ccccc2)cc(C#N)c1=O`, the “activity change, negative = growth inhibition” value was 3.04%. For `Nc1nc2[nH]c(=O)c(=O)[nH]c2c(=O)[nH]1`, the “activity change, negative = growth inhibition” value was 15.7%. With `O=S(=O)(NCCc1csc(-c2ccccc2)n1)c1cccnc1` the “activity change, negative = growth inhibition” value was -6.09%. For `CC(NC(=O)c1ccccc1SCC(=O)N1CCCC1)c1ccccc1` (stereo not given), the “activity change, negative = growth inhibition” value was -12.4%. In the case of `O=C(O)C1CCCN1S(=O)(=O)c1ccc2c(c1)CCC2` (stereo not given), the “activity change, negative = growth inhibition” value is reported as -7.3%. For `O=C(C1Cc2ccccc2CN1C(=O)c1ccco1)N1CCN(c2ccccc2)CC1` (stereo not given), the “activity change, negative = growth inhibition” value was -5.87%. For `CC(=O)NC1=NC(=O)CS1`, the “activity change, negative = growth inhibition” value was -2.82%. In the case of `Cc1ccc(CC2C(=O)N(c3ccc(F)cc3)C(=O)C2C)cc1` (stereo not given), the “activity change, negative = growth inhibition” value is reported as -5.78%. For `CCc1cnc2c(c1SCC(=O)N1CCC(C)CC1)c(=O)n(C)c(=O)n2C`, the Potency was 20.6 µM (active). For `CC1CN(C2CCCCC2)c2nc3c(c(=O)n(C)c(=O)n3C)n2C1` (stereo not given), the “activity change, negative = growth inhibition” value was -26.3%.
